# From PubChem
# Most compounds without a hit are left out; they make up all but 21% or so of the library.
# NS1 inh: influenza NS1 inhibition. Potency, µM (top dose mostly 46.1 µM), for inactives: at the highest dose activity, positive = more growth. 270,000 tested, 0.4% active. AID 2326; calls by dose curve; note: potency is the fitted concentration of half-maximal effect; actives are rising curves; nearly all actives have a fitted effect of over 50% in size
#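 OD600 was taken as the measure of yeast growth restored by compound in an NS1-expressing S. cerevisiae strain. Cells had been washed out of glucose medium and diluted 1:100 into galactose -URA medium, pH 6.0.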
# Shiga toxin inh: inhibitors of Shiga toxin in Vero cells; 290,000 tested, 9.2% active; Vero cells, Shiga toxin protein synthesis inhibition reporter; inhibition, % at 38.7 µM; in the data active = inhibition mostly above about 28%, no sharp cut-off; inactive = mostly below about 43%; note: 0% is about no effect
# Pf growth 48h: inhibits P. falciparum growth in the first generation, 48 h; P. falciparum luciferase growth in erythrocytes, 48 h; Potency, µM (top dose mostly 28.7 µM), without a hit: at the top dose activity change, negative = inhibition, usual class: inhibitors; 310,000 tested, 5.9% active; note: potency is the fitted concentration of half-maximal effect; % is set by controls: 0 for no effect and ±100 for the full control effect
#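 Luciferase-expressing parasites in RBCs, 2% Hct / 0.1% parasitemia final; RPMI 1640 + 0.5% Albumax; 37 C, 5% CO2, one generation; luminescence read-out, lower signal = inhibition.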
# Pf growth 96h: inhibits malaria parasite growth, 96 h; 320,000 tested, 6.9% active; Potency, µM (titrated, usually from 28.7 µM), for the others: at the highest dose activity change, negative = inhibition, hits mostly inhibitors; AID 504834; P. falciparum luciferase reporter growth, 96 h; note: potency is the fitted concentration of half-maximal effect; % is set by controls: 0 for no effect and ±100 for the full control effect
#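 96 h incubation, 37 C, 5% CO2, of luciferase-reporter P. falciparum-infected RBCs (2% hematocrit, 0.05% parasitemia final) with test compounds; endpoint luminescence.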
# Cycloheximide cs: counter-screen for Shiga toxin inhibitors: cycloheximide protein synthesis inhibition | cell reporter, cycloheximide protein synthesis inhibition counterscreen | max response, % | 300,000 tested, 12% active | AID 2314; in the data active = max response mostly above about 13%, no sharp cut-off; inactive = mostly below about 14%; note: read at 38.3 µM for the half of the compounds with a filed dose; 0% is about no effect
# SARS PLpro yeast: SARS-CoV PLP inhibition in yeast; 330,000 tested, 0.19% active; S. cerevisiae expressing SARS-CoV PLpro, growth rescue; Potency, µM (series often up to 32.9 µM), for the others: at the highest dose activity, positive = growth rescue, actives largely listed as activators; calls by dose curve; note: potency is the fitted concentration of half-maximal effect; 0% is about no effect; nearly all actives have a fitted effect of over 55% in size
# Starred values were filed as active, the others as inactive; u = inconclusive; x = not tested or not shown; + = active, no number. Unless noted, calls come from the whole dose curve; as a rule, active = well fitted inhibition curve with a large enough effect; inconclusive = small, poorly fitted or top-dose-only effect, or another doubt; inactive = no such curve, though single readings can be large or run the other way.
SMILES,NS1 inh,Shiga toxin inh,Pf growth 48h,Pf growth 96h,Cycloheximide cs,SARS PLpro yeast
CC1CCN(c2ccc(NC(=S)NC(=O)c3ccco3)cc2)CC1,-14%,72*,u,u,19*,2%
O=C(CSc1ccc2ccccc2n1)N1CCC(c2noc3ccc(F)cc23)CC1,28%,-4,u,u,3,-21%
COc1ccccc1C(=O)Nc1ccc(C(=O)Nc2ccccc2C(=O)O)cc1,-5%,-17,15%,-1%,-4,-1%
CCOC(=O)C1(c2ccccc2)CCN(CCC(=O)Nc2ccc(F)cc2)CC1,x,x,13µM*,9.3µM*,x,2%
Cc1cccc(NCc2cc(Cl)ccc2O)n1,0%,-2,6.6µM*,-14%,12,-6%
Cc1cccnc1NC(=O)CCNC(=O)c1ccc(Cl)cc1,1%,-17,9%,58%,-3,21%
Cn1c(C(=O)NCC2CCCO2)cc2oc3ccccc3c21 (stereo not given),-10%,103*,87%,86%,35*,-3%
O=C(c1ccccc1F)N1CCCC(C(=O)N2CCc3ccccc3C2)C1 (stereo not given),-4%,-15,1%,-17%,-2,0%
CCOc1cc(N2CCOCC2)c(OCC)cc1NC(=O)CN1CCCC(C)C1 (stereo not given),-11%,-6,u,u,15*,-7%
Cc1ccc(C2=NNC(C(O)C(O)C(O)CO)S2)cc1 (stereo not given),5%,61*,x,93%,57*,1%
Cc1ccc(NC(=O)C2COc3ccccc3O2)cc1S(=O)(=O)N1CCOCC1 (stereo not given),x,x,u,u,x,-5%
O=C(C[n+]1ccccc1)Nc1ccccc1Br,15%,53*,40%,-26%,24*,0%
O=S(=O)(c1ccc2c(c1)nc(COc1ccc(Cl)cc1)n2CC1CCCO1)N1CCOCC1 (stereo not given),9%,-12,u,12µM*,-5,-8%
CCCCN1C(=O)C(=O)N(CC(=O)N2N=C3/C(=C/c4ccco4)CCCC3C2c2ccco2)C1=O (stereo not given),x,49*,60%,76%,20*,-4%
O=C(Nc1cccc(O)c1)c1cnn2cccnc12,9%,101*,x,-6%,40*,8%
CN1CCc2c(sc3c2C(=O)NC(c2ccccc2)N3)C1 (stereo not given),9%,+,50%,32%,20*,6%
COc1ccc(Cl)cc1NC(=O)CN(C)C(=O)c1cc(-c2ccncc2)nc2ccccc12,x,x,9.3µM*,5.2µM*,x,-1%
O=C(Nc1ccc(Br)cc1)Nc1ccccc1F,-36%,107*,147%,45%,50*,-3%
CCC(=O)NC(c1ccccc1Cl)c1c(O)ccc2ccccc12 (stereo not given),2%,-6,10µM*,-20%,-1,0%
Cc1ccc(C)c(NC(=S)N2CCN(CCO)CC2)c1,11%,2,8%,40%,-4,16%
CCCCNC(=O)CCC(=O)Nc1ccc2nc(N3CCCCC3)cc(C)c2c1,x,63*,21%,u,31*,4%
CN(CC1COc2ccccc2O1)C(=O)CSc1nncs1 (stereo not given),x,x,x,x,x,2%
CC(=O)N1N=C(c2ccco2)CC1c1cc2ccc(C)cc2nc1Cl (stereo not given),4%,35,-6%,1%,1,-1%
COCCNC(=O)CSc1ccc(-c2nc3ccccc3[nH]2)cn1,u,5,35%,u,10,-2%
CC1CN(C(=O)c2cc(Br)c(Br)s2)CC(C)O1 (stereo not given),x,x,13%,u,x,2%
SMILES,NS1 inh,Shiga toxin inh,Pf growth 48h,Pf growth 96h,Cycloheximide cs,SARS PLpro yeast
CC(C)n1cnnc1SCC(=O)Nc1cccnc1Cl,x,x,x,x,x,3%
COC(=O)CCC(=O)c1oc2ccc(OC)cc2c1N,-4%,63,x,1%,40*,-4%
CN(C)CC[C@@H](C(=O)C(C)(C)C)c1ccccn1,-1%,x,x,x,x,x
CCC(C)c1ccc(-n2c(=O)c3ccccc3n3c(=S)[nH]nc23)cc1 (stereo not given),14%,-6,44%,42%,-1,0%
O=C(c1cc(C2CC2)nn1-c1ccccc1)N1CCN(S(=O)(=O)c2ccccc2)CC1,x,x,15µM*,u,x,-17%
O=S1(=O)N=C(N(Cc2cccs2)c2ccc(O)cc2)c2ccccc21,2%,-2,-5%,10%,1,0%
